Hits are enriched below; roughly 11% of the tested compounds scored in any of these assays.
JMJD2A Tudor inh = inhibitors of human JMJD2A Tudor domain; Potency, µM (series often up to 114 µM), actives largely listed as inhibitors; AlphaScreen JMJD2A-Tudor / H3K4me3 peptide binding; O75164; AID 504339; 4.4% of 390,000 active; further: nearly all actives have a fitted effect of over 50% in size
L3MBTL1 inh = inhibitors of human L3MBTL1. AlphaScreen L3MBTL1–H3K9me1 peptide binding. Q9Y468. Potency, µM (highest dose often 57.1 µM), usual class: inhibitors. 0.66% of 230,000 active; further: nearly all actives have a fitted effect of over 60% in size
Target sequence (Q9Y468 whole entry, looked up): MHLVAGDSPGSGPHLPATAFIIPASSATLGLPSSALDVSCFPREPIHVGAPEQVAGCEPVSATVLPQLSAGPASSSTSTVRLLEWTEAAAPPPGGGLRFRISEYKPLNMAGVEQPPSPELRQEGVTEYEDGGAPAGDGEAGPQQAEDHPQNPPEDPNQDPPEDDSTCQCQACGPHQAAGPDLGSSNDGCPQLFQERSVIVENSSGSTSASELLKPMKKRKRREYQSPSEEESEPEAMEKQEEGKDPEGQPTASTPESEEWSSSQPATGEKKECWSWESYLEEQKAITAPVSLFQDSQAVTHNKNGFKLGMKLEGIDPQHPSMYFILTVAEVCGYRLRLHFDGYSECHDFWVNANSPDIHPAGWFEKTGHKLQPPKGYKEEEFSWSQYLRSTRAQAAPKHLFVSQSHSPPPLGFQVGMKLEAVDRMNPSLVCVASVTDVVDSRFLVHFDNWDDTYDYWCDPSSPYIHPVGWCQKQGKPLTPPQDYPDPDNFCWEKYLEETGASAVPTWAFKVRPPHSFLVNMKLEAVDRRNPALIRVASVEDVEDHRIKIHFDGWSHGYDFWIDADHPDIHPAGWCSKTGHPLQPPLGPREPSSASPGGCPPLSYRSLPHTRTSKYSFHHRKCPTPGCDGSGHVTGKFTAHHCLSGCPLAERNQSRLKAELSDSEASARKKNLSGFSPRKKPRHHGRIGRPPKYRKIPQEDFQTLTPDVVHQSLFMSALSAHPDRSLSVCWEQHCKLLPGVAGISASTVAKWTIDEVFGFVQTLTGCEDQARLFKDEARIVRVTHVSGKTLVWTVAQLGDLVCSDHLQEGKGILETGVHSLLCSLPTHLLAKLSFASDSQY
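AlphaScreen assay: L3MBTL1 (50 nM final) was preincubated 30 min at room temperature with biotinylated H3(1-15)K9me1 peptide (75 nM final), then 30 min with library compounds; streptavidin donor and nickel chelate acceptor beads (10 ug/mL final) added, 30 min dark.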
G9a inh = blocks human histone lysine methyltransferase G9a | Q96KQ7 | G9a H3K9 monomethylation, AlphaScreen, 2 h | Potency, µM (top dose mostly 102 µM), most hits filed as inhibitors | 8.8% of 350,000 active | AID 504332; further: nearly all actives have a fitted effect of over 75% in size
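Methyltransferase reactions run at room temperature for 2 h (20 nM enzyme, 500 nM biotin-H3K9 peptide, 20 uM SAM) after a 15 min compound preincubation; product detected by AlphaScreen beads and anti-H3K9me1 antibody.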
HP1b binding inh = HP1-beta chromodomain-methylated histone interaction inhibition. Potency, µM (series often up to 114 µM), actives largely listed as inhibitors. AID 540317. P83916. 0.56% of 390,000 active. AlphaScreen HP1-beta / biotin-H3K9me3 peptide binding; further: nearly all actives have a fitted effect of over 70% in size
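AlphaScreen: HP1-beta (50 nM) preformed 30 min with biotin-H3(1-18)K9me3 peptide (50 nM) in PBS pH 7.4, 0.01% Tween-20. Compound added for 30 min at RT, then streptavidin donor/nickel chelate acceptor beads (10 ug/mL) for 30 min.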
BAZ2B block = inhibitors of human BAZ2B bromodomain; Q9UIF8; AlphaScreen BAZ2B-H3K14Ac peptide displacement; Potency, µM (highest dose often 114 µM), usual class: inhibitors; 4.4% of 360,000 active; AID 504333; further: nearly all actives have a fitted effect of over 60% in size
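BAZ2B (50 nM) with biotin-H3(5-23)K14Ac peptide (50 nM) in PBS pH 7.4, 0.01% Tween-20, preformed 30 min, then compound 30 min at room temperature; top concentration 110uM. AlphaScreen streptavidin donor/nickel chelate acceptor beads (10 ug/mL final), 20 min dark, signal read.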
Hits are given with their value; - = inactive; ? = inconclusive; . = no result shown; [ ] = remark or other dose. The call rests on the fitted dose curve; in most records, active means well fitted inhibition curve with a large enough effect; inconclusive means small, poorly fitted or top-dose-only effect; inactive means no such curve, though single readings can be large or run the other way.

SMILES	JMJD2A Tudor inh	L3MBTL1 inh	G9a inh	HP1b binding inh	BAZ2B block
O=C(OC(C(=O)NC1CCCCC1)c1ccccn1)c1cccs1 (stereo unspecified)	-	-	-[12.7 µM]	-	-
COc1ccccc1OCC(=O)NCc1ccco1	-	-	56µM	-	-
Cc1cccn2c(=O)c3cc(C(N)=S)c(=N)n(CCCOC(C)C)c3nc12	?	-	?	-	-
Cc1cc(NC(=O)CS(=O)(=O)c2ccc(Cl)cc2)no1	79.4µM	.	-	-	-
Cc1ccc(NC(=S)NCCc2c[nH]c3ccccc23)c(C)c1	?	-	?	-	35µM
Clc1ccc(C2Nc3cccc4cccc(c34)N2)cc1	?	-	35.5µM	-	?
COc1cc(C(=S)N2CCOCC2)ccc1OC(=O)c1cc([N+](=O)[O-])cc([N+](=O)[O-])c1	-	-	7.9µM	?	-
Cc1nc2cnc(N3CCN(C)CC3)nc2n(C)c1=O	.	.	-[0.501 µM]	.	.
C#CCOCCOCCOCCNc1nc(N2CCN(C(=O)[C@H]([C@@H](C)CC)n3cc([C@@H](N)CO)nn3)CC2)nc(N2CCN(C(=O)[C@H](CCCCN)n3cc([C@@H](N)CC(C)C)nn3)CC2)n1	50µM	-	?	-	79µM
CC1(OC(=O)CCc2ccccc2)C(=O)C=C2C=C3CCCN3C=C2C1=O (stereo unspecified)	56.2µM	.	-	-	56.2µM
N#Cc1ccc(N2C(=O)[C@@H]3C(C(=O)c4cnccn4)=NN[C@@H]3C2=O)cc1	15.8µM	-	.	-	56.2µM
CCOC(=O)c1c(-c2ccccc2Cl)csc1NC(=O)c1cc(S(=O)(=O)N2CCOCC2)ccc1C	-	-	7.9µM	?	-
Cc1ccc(-c2nc3cc(C(C)C)ccc3o2)cc1NC(=O)c1cc([N+](=O)[O-])ccc1N1CCOCC1	-	.	-	-	89µM
O=C(NC1CCCCC1)C(c1ccncc1)N(Cc1ccccc1)C(=O)c1ccc(-c2ccccc2)[nH]1 (stereo unspecified)	?	-	-[0.501 µM]	-	?
COc1ccccc1OCCCOc1cccc(/C=C2\SC(=O)NC2=O)c1	22.4µM	-[2.29 µM]	-[0.501 µM]	-	79.4µM
Cc1ccc(C2CC(=O)N(Cc3ccccc3)c3c2c(C)nn3-c2nc(C)cc(C)n2)cc1 (stereo unspecified)	-	.	-	-	-
CC(=O)Nc1ccc(OCc2cccc(C3Nc4ccccc4C(=O)N3Cc3ccco3)c2)cc1 (stereo unspecified)	89µM	.	.	.	.
CC1(C2CC(C(F)(F)F)n3nc(C(=O)O)cc3N2)CC1 (stereo unspecified)	-	-	-	-	-
O=c1c(C(c2ccc(O)cc2)c2c(O)nc3n(c2=O)CCS3)c(O)nc2n1CCS2	44.7µM	-	?	-	?
COc1ccc(OC)c(-n2c(-c3cc(-c4ccco4)[nH]n3)n[nH]c2=S)c1	?	-	-	-	-
Cc1ccc(S(=O)(=O)NNC(=O)c2sc(NS(=O)(=O)c3ccccc3)nc2C)cc1	-	.	-	-	-
C#CCOCCOCCOCCNc1nc(N2CCN(C(=O)CCCCCCCCCCNC(=O)[C@H](CCCCN)n3cc(CCO)nn3)CC2)nc(N2CCN(C(=O)CCCCCCCCCCNC(=O)[C@@H]([C@H](C)O)n3cc(C)nn3)CC2)n1	79.4µM	-	-[2.33 µM]	-	50.1µM
CCCC(=O)Nc1nc(-c2ccc(Cl)s2)cs1	-	-	-	-	-
O=c1cc(O)n(C2CCCCCC2)c(=O)[nH]1	-	.	?	-	-
O=C(Nc1nnc(-c2ccccc2Cl)o1)c1nc2ccccc2s1	-	-	-	-	-
SMILES	JMJD2A Tudor inh	L3MBTL1 inh	G9a inh	HP1b binding inh	BAZ2B block
O=C(CSc1oc(-c2ccccc2)nc1S(=O)(=O)c1ccc(Br)cc1)c1ccccc1	-	.	?	-	-
CCN(CC)S(=O)(=O)c1ccc(N2CCCC2)c(NC(=O)c2ccc(N3CCCC3=O)cc2)c1	-	-	35.5µM	-	-
COc1ccc(CC(=O)NCC(c2cccs2)S(=O)(=O)c2ccc(Cl)cc2)cc1 (stereo unspecified)	17.8µM	.	8.91µM	10µM	?
N#Cc1c(Nc2ccccc2)sc(C(=O)c2ccc(F)cc2)c1N	-	-	?	-	-
Cc1ccc(N=Nc2c(O)n(CN3CCOCC3)c3ccccc23)cc1	-	-	-	-	-
Cc1c(Cl)cccc1NS(=O)(=O)c1cc2c(cc1F)NC(=O)CC2	-	.	.	.	.
CCN1C(=O)/C(=C/C=C2/CCCN2C)OC1=S	-	-	-	-	-
C/C(=N\NC(=O)c1cccc(S(=O)(=O)N2CCOCC2)c1)c1ccc(C#N)cc1	-	.	40µM	-	?
O=C(O)[C@H](Cc1ccccc1)NC(=O)N1CCOCC1	-	-	50µM	-	-
O=C(Nc1cccc(Oc2ccc(C(=O)O)c(C(=O)O)c2)c1)c1ccc(-c2ccccc2)cc1	-[11.4 µM]	.	.	?	50µM
COc1cccc(NC(=O)CN(C)C(=O)c2oc3c(ccc4ccccc43)c2C)c1	-	-	?	-	-
O=C(CSc1nnc(-c2cccs2)n1-c1ccccc1)NCc1ccc2c(c1)OCO2	-	.	-[12.7 µM]	-	-
Cc1ccc(C)c(CN2C(=O)c3ccccc3S(=O)c3ccc(C(=O)N4CCCCC4)cc32)c1 (stereo unspecified)	-	.	-	-	-
O=C(CCn1c(=O)c2cccn2c2ccc(F)cc21)NCCc1ccccc1Cl	-	.	-	-	-
O=C(COC(=O)c1ccc2ncsc2c1)NC(=O)NCc1ccccc1	-	.	-	-	-
COc1ccc(CC(CC(=O)O)C(=O)Nc2ccc(Cl)c(Cl)c2)cc1 (stereo unspecified)	8.91µM	-	-	-	-
CC1=C(c2ccc(C)c(C)c2)S(=O)(=O)N=C1N1CCC(C(=O)NCCc2ccc(Cl)cc2)CC1	-	.	-	-	-
N#CC1=C(C2CC2)CC(c2ccccc2)C(C#N)=C1N (stereo unspecified)	-	-	50µM	-	-
COc1ccc2nc(NC(=O)CSc3nc(SC)ns3)sc2c1	-	-	20µM	-	-
CNC(=S)Nc1cccc(C(C)=O)c1	-[11.4 µM]	-	-	-	-
CCOc1ccc(NC(=O)N(CCCN2CCOCC2)Cc2cccnc2)cc1	-	.	-	-	-
CCn1cc(C(=O)N[C@@H](CCSC)C(=O)NC(C)(C)CO)c(=O)c2cc3c(cc21)OCO3	-	.	-	-	-
O=c1cc(-c2ccc(O)cc2)oc2c1ccc1ccccc12	-	-	-	-	-
COc1cc(NS(=O)(=O)c2ccc(NC(=O)COc3cccc(C)c3)cc2)nc(OC)n1	-	.	25µM	-	-
CC1(C)Cc2cccc(OCC(=O)NCCOc3ccccc3)c2O1	20µM	.	-	-	-
SMILES	JMJD2A Tudor inh	L3MBTL1 inh	G9a inh	HP1b binding inh	BAZ2B block
Cc1c(C)n(Cc2ccccc2)c2ccc(C(=O)NCC(C)c3ccccc3)cc12 (stereo unspecified)	?	.	-	-	-
COc1ccc(-c2c/c(=N\c3nc(-c4ccccc4)c(C)s3)c3ccccc3o2)cc1O	?	.	?	?	50µM
O=C(CNc1ccc2ccccc2c1)N/N=C/c1ccncc1	-	.	1.4µM	-	-
O=S(=O)(Nc1nc2ccccc2nc1Nc1ccccc1Br)c1ccccc1	-	.	-	-	-
COc1ccc(CN2C(=O)N(c3ccc(F)cc3)C(=O)C2CC(=O)Nc2cc(OC)cc(OC)c2)cc1 (stereo unspecified)	-	.	-	-	-
Cc1ccc2sc(N(CCCN(C)C)C(=O)CCS(=O)(=O)c3ccccc3)nc2c1C	-	.	16µM	-	-
Cc1cccc(CNC(=O)Cn2c(-c3cccs3)cc3ccccc32)c1	-	.	-	-	-
Nc1cc(N)c(OCC(F)(F)F)cc1OCC(F)(F)F	?	?	50µM	?	?

High-throughput results: PubChem BioAssay, National Center for Advancing Translational Sciences (NCATS)
